# Records with an inconclusive call do not appear. Calls of active or inactive are those of the source. How the source made its calls: active means hit-call score of the fitted dose curve at least 0.9, where 1 is the maximum; inconclusive means response in the unintended direction; inactive means score below 0.9.
# Experiments:
# [1] = ACEA_AR_agonist_AUC_viability: ACEA Biosciences xCELLigence Real-Time Cell Analysis on Androgen Receptor Agonism for Viability (AID 2283775);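 on AC50: viability read 80 hours after compound addition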
# Summary of the method: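 Viability endpoint from xCELLigence impedance in 22Rv1 prostate cells at 80 h. Eight-point series, 100 uM maximum final.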
# [2] = ACEA_AR_antagonist_AUC_viability: ACEA Biosciences xCELLigence Real-Time Cell Analysis on Androgen Receptor Antagonism for Viability (AID 2283776);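 further: 22Rv1 human prostate cancer cells growing on impedance electrode plates; area under impedance growth curve at 80 h after dosing as viability; hits lower the growth signal relative to DMSO meaning cytotoxicity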
# Summary of the method: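 Real-time electrical impedance tracks 22Rv1 proliferation after continuous compound exposure (top 100 uM final, 1:4 steps, 8 concentrations). The 80 h area-under-curve serves as the cytotoxicity readout relative to DMSO.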
# [3] = ACEA_ER_AUC_viability: ACEA Biosciences xCELLigence Real-Time Cell Analysis on Estrogen Receptor Agonism for Viability (AID 2283782);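 further: hit means loss of impedance signal meaning reduced cell growth or viability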
# Summary of the method: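 Viability endpoint: reduced impedance area under the curve relative to DMSO, recorded by real-time electrode sensing over ~80 h of continuous exposure. Duplicate plates of T47D in hormone-depleted medium; eight concentrations, 1:4 dilutions, 100 uM maximum.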
# AR (gene 367) = AR (gene 367) (UniProt P10275); experiment: ACEA_AR_agonist_80hr: ACEA Biosciences xCELLigence Real-Time Cell Analysis on Androgen Receptor Agonism for Proliferation (AID 2283783);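 further: hits increase impedance growth signal above DMSO baseline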
# Chain of AR (gene 367) (P10275 whole entry, looked up): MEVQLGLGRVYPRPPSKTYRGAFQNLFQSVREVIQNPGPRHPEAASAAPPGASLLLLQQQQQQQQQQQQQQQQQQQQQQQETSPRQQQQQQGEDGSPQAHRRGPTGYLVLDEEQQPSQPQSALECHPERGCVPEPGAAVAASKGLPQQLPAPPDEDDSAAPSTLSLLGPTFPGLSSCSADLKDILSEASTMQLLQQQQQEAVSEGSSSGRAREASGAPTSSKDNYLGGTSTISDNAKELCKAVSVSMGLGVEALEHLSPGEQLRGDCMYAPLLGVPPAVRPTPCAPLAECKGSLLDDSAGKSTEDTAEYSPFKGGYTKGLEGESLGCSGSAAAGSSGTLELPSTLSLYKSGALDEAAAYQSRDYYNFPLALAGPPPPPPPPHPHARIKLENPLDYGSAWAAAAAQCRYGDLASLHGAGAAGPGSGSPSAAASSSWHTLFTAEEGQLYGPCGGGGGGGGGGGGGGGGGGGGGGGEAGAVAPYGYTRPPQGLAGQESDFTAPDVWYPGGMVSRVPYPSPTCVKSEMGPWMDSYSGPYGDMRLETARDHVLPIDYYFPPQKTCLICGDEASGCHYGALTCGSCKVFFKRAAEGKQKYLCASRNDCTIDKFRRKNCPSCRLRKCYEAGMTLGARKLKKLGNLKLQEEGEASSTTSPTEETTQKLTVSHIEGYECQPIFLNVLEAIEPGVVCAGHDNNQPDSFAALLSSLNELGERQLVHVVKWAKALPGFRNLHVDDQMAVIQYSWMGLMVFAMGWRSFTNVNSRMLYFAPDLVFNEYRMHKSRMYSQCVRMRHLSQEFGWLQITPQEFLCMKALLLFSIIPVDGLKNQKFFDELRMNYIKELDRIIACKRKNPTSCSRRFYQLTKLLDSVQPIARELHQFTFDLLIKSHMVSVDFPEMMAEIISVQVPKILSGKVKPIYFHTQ
# Summary of the method: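 Eight concentrations, 1:4 serial dilution from a 100 uM final top, in biological duplicate. Impedance-based real-time growth of 22Rv1 cells after overnight baseline, recorded hourly and read at 80 hours. Controls: testosterone, MG132, assay media.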
structure (smiles),measurement,setting,value
O=C1c2ccccc2C(=O)N1SC(Cl)(Cl)Cl,AC50,[1],8.53 µM (active)
same,AC50,[2],19.2 µM (active)
same,outcome,[3],inactive
COP(=O)(OC)OC=C(Cl)Cl,outcome,[2],inactive
COP(=S)(OC)Oc1ccc([N+](=O)[O-])cc1,outcome,[2],inactive
same,outcome,[3],inactive
CCC(C)Nc1c([N+](=O)[O-])cc(C(C)(C)C)cc1[N+](=O)[O-] (stereo not drawn),outcome,[1],inactive
same,AC50,[2],36.6 µM (active)
same,outcome,[3],inactive
O=C(O)COc1ccc(Cl)cc1Cl,outcome,[1],inactive
same,outcome,[2],inactive
same,outcome,[3],inactive
CC1(c2ccc(Oc3ccccc3)cc2)OC(=O)N(Nc2ccccc2)C1=O (stereo not drawn),AC50,[1],1.01 µM (active)
same,AC50,[2],0.883 µM (active)
same,AC50,[3],45.8 µM (active)
CNC(=O)Oc1ccccc1OC(C)C,outcome,[2],inactive
same,outcome,[3],inactive
CCc1ccc(C(=O)NN(C(=O)c2cc(C)cc(C)c2)C(C)(C)C)cc1,AC50,[1],50 µM (active)
same,AC50,[2],50 µM (active)
same,outcome,[3],inactive
C[C@H]1[C@H](c2ccc(Cl)cc2)SC(=O)N1C(=O)NC1CCCCC1,AC50,[1],73 µM (active)
same,AC50,[2],12.4 µM (active)
same,AC50,[3],79.9 µM (active)
same,outcome,AR (gene 367),inactive
Cc1[nH]c(=O)n(C(C)(C)C)c(=O)c1Cl,outcome,[1],inactive
same,outcome,[2],inactive
same,outcome,[3],inactive
CC(C)(C)C(O)/C(=C\c1ccc(Cl)cc1Cl)n1cncn1 (stereo not drawn),AC50,[2],20.3 µM (active)
same,AC50,[3],81.1 µM (active)
Clc1ccccc1-c1nnc(-c2ccccc2Cl)nn1,outcome,[3],inactive
O=[N+]([O-])c1c(Cl)c(Cl)c(Cl)c(Cl)c1Cl,AC50,[1],58.6 µM (active)
same,AC50,[2],50 µM (active)
same,AC50,[3],72.3 µM (active)
same,outcome,AR (gene 367),inactive
CC(C)OC(=O)Nc1cccc(Cl)c1,AC50,[1],86.1 µM (active)
same,AC50,[2],50 µM (active)
same,AC50,[3],79.6 µM (active)
OCCOc1ccccc1,outcome,[2],inactive
same,outcome,[3],inactive
C#CCN1C(=O)COc2cc(F)c(N3C(=O)C4=C(CCCC4)C3=O)cc21,AC50,[1],50 µM (active)
same,AC50,[2],50 µM (active)
same,outcome,AR (gene 367),inactive
CN1CSC(=S)N(C)C1,AC50,[1],50 µM (active)
same,AC50,[2],31.5 µM (active)
same,AC50,[3],39.7 µM (active)
CNC(=O)CSP(=S)(OC)OC,outcome,[2],inactive
N#Cc1c(Cl)c(Cl)c(Cl)c(C#N)c1Cl,AC50,[2],3.7 µM (active)
same,AC50,[3],1.54 µM (active)
